Assay results from publication PMC5540273 (PLoS ONE, 2017).

Key:
Settings in all cases: concentration: 1 μM,replicates: in singlicate; n = 1
STK36 = test system: STK36
STK39 = test system: STK39
SYK = test system: SYK
SgK110 = test system: SgK110
TAK1 = test system: T1, TAK1
T1 construct: gene MAP3K7

TAOK1 = test system: TAOK1
TAOK2 = test system: TAOK2
TAOK3 = test system: TAOK3
TBK1 = test system: TBK1
TEC = test system: TEC
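Also: KINOMEscan kinase panel screen.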

| SMILES | %Inh (STK36) | %Inh (STK39) | %Inh (SYK) | %Inh (SgK110) | %Inh (TAK1) | %Inh (TAOK1) | %Inh (TAOK2) | %Inh (TAOK3) | %Inh (TBK1) | %Inh (TEC) |
| --- | --- | --- | --- | --- | --- | --- | --- | --- | --- | --- |
| COc1cccc(CNC(=O)NC2CCN(c3ccnc(Nc4cc(OC)c(OC)c(OC)c4)n3)C2)c1 (stereo not drawn) [GSK1379765] | 0% | 10% | 9% | 0% | 0% | 0% | 0% | 0% | 36% | 13% |
| Cc1nnc(-c2ccc3occ(-c4ccc(S(C)=O)cc4)c3n2)o1 (stereo not drawn) | 0% | 0% | 0% | 3% | 0% | 0% | 0% | 0% | 30% | 0% |
| Cc1ccc(C(=O)Nc2ccc(Oc3ccc4nc(NC(=O)C5CC5)cn4c3)c(F)c2)c(=O)n1-c1ccccc1 | 3% | 25% | 59% | 0% | 0% | 0% | 0% | 0% | 44% | 55% |
| CN(c1cccc(CNc2nc(Nc3ccc4c(c3)CC(=O)N4)ncc2C(F)(F)F)c1)S(C)(=O)=O | 20% | 0% | 37% | 0% | 43% | 0% | 16% | 0% | 70% | 0% |
| FC(F)(F)c1cc(Br)cc(Nc2nccc(-c3cnn4ncccc34)n2)c1 [GW810578] | 19% | 0% | 21% | 0% | 62% | 58% | 0% | 4% | 17% | 0% |
| CCOC(=O)N1CCC(n2cnc(-c3ccc(F)cc3)c2-c2ccnc(N)n2)CC1 [SB-219952] | 47% | 46% | 13% | 0% | 42% | 0% | 3% | 0% | 16% | 0% |
| O=C1NCCc2[nH]c(-c3ccncc3)cc21 | 6% | 23% | 11% | 0% | 23% | 96.9% | 16% | 41% | 20% | 0% |
| O=C(Nc1ccc(Oc2ccc3nc(NC(=O)C4CC4)cn3n2)c(F)c1)c1cccn(-c2ccccc2)c1=O | 1% | 0% | 30% | 0% | 0% | 0% | 0% | 0% | 54% | 44% |
| Cc1ccc(Nc2ccnc(Nc3ccc4c(c3)CS(=O)(=O)C4)n2)cc1O.Cl [GW579362] | 92.2% | 17% | 93.2% | 0% | 99.5% | 81% | 30% | 47% | 90% | 83% |
| c1ccc(Oc2ccc(Nc3ccnc4ccc(-c5ccccn5)cc34)cc2)cc1 [GW407034] | 0% | 15% | 1% | 27% | 0% | 0% | 24% | 0% | 18% | 78% |
| CCn1c(-c2nonc2N)nc2cncc(CNC3CCNCC3)c21.Cl [SB-747651] | 0% | 24% | 21% | 2% | 0% | 0% | 1% | 0% | 7% | 2% |
| C[C@@H](Oc1cc(-n2cnc3ccc(-c4ccncc4)cc32)sc1C(N)=O)c1ccccc1Cl [GSK483724] | 0% | 7% | 12% | 0% | 39% | 0% | 0% | 0% | 17% | 11% |
| Cl.Cl.NC[C@H](CC1CCCCC1)NC(=O)c1ccc(-c2ccnc3[nH]ccc23)s1 [GSK1581428] | 0% | 7% | 20% | 95.3% | 64% | 87% | 0% | 14% | 29% | 0% |
| Cn1ccc2ncnc(Oc3ccc(NC(=O)Nc4cncc(C(F)(F)F)c4)c(Cl)c3)c21 | 0% | 0% | 0% | 9% | 11% | 0% | 0% | 0% | 0% | 0% |
| O=C(NCC1CC1)c1ccc(-c2cc(C(=O)NC3CC3)ccc2F)cc1 [GW810445] | 0% | 15% | 17% | 51% | 4% | 0% | 0% | 0% | 26% | 2% |
